# Assay results as given in the supplement of paper PMC12350171.
# Counter-ions that a name gives are not always drawn. Values without a mark were called inactive.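 Rule for the calls: active = normalised median growth AUC below 0.1 of DMSO control; inactive = AUC 0.1 or higher.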
# Assays:
# Experiment in all cases: growth AUC normalised to DMSO control (median) (fraction of control); higher = less growth inhibition, active = hit call of the paper
# Conditions in all cases: 20 µM
# [1] = tested on: P. vulgatus RND KO
# Summary of the method: (§1)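 After two overnight anaerobic passages, strains were inoculated at OD578 0.01 into mGAM in 96-well plates containing approved-drug library compounds at 20 μM and 1% DMSO. Growth was followed by reading OD578 hourly for 24 h within an anaerobic incubator. Area under the curve, taken by the trapezoidal rule up to the start of stationary phase, was normalised to same-plate vehicle wells, and the median of three biological replicates is listed.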
# [2] = tested on: P. vulgatus WT
# Summary of the method: as §1
# [3] = tested on: S. enterica typhimurium WT
# Summary of the method: as §1
# [4] = tested on: S. enterica typhimurium tolC KO
# Summary of the method: as §1
# 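Note: active when median AUC fell below 0.1.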
SMILES,growth AUC normalised to DMSO control [1],growth AUC normalised to DMSO control [2],growth AUC normalised to DMSO control [3],growth AUC normalised to DMSO control [4]
Cc1cc(NS(=O)(=O)c2ccc(N)cc2)nc(C)n1 [Sulfisomidine],1.03,1.03,1,0.995
CC=CC1=C(C(=O)O)N2C(=O)[C@@H](NC(=O)[C@H](N)c3ccc(O)cc3)[C@H]2SC1 [Cefprozil],1.45,1.42,1.01,0.983
OC[C@H]1O[C@@H](n2cnc3cncnc32)[C@H](O)[C@@H]1O [Nebularine],0.991,0.997,1,0.997
O=C1c2cccc3c2[C@H](CCC3)CN1[C@@H]1CN2CCC1CC2 [Palonosetron hydrochloride],0.973,1,1,0.998
CCCCOCCOCCOCc1cc2c(cc1CCC)OCO2 [Piperonyl butoxide],1.08,1.05,1.02,0.872
O=C(CCCl)NCc1ccccc1 [Beclamide],0.972,0.966,1.01,0.974
CC[N+]1(CC)CCC(=C(c2ccccc2)c2ccccc2)C1C (stereo not drawn) [Prifinium Bromide],0.997,0.989,1,0.935
OC[C@H]1O[C@H](O[C@H]2O[C@H](CO)[C@@H](O)[C@H](O)[C@H]2O)[C@H](O)[C@@H](O)[C@@H]1O [Trehalose dihydrate],1,1,1.01,1.01
Nc1ccc2cc3ccc(N)cc3nc2c1 [Proflavine hemisulfate],0.996,0.995,0.955,0.91
CN(C)CCCN1c2ccccc2[S+]([O-])c2ccc(Cl)cc21 (stereo not drawn) [Chlorpromazine Sulfoxide],1.07,1.03,0.995,1.01
COc1ccc(-c2ccc3cc(C(=O)O)ccc3c2)cc1C12CC3CC(CC(C3)C1)C2 [Adapalene],1.03,1,0.988,1.01
Cc1cn(-c2cc(NC(=O)c3ccc(C)c(Nc4nccc(-c5cccnc5)n4)c3)cc(C(F)(F)F)c2)cn1 [Nilotinib],1.03,1.05,0.994,0.984
CCCCCCNC(=O)n1cc(F)c(=O)[nH]c1=O [Carmofur],0.0803 (active),0.0792 (active),0.806,0.717
CC(=O)Oc1c(C)cccc1C(=O)O [Cresopirine],0.998,0.986,0.998,0.986
CC(=O)OC(C)OC(=O)C(C)c1ccc(-c2ccccc2)c(F)c1 (stereo not drawn) [Flurbiprofen axetil],1.09,1.1,1.01,0.856
CC(C)c1nc(CN(C)C(=O)N[C@H](C(=O)N[C@@H](Cc2ccccc2)C[C@H](O)[C@H](Cc2ccccc2)NC(=O)OCc2cncs2)C(C)C)cs1 [Ritonavir],1.04,1.04,0.998,0.97
COc1ccc2c(c1)c(CC(=O)OC/C=C(\C)CC/C=C(\C)CCC=C(C)C)c(C)n2C(=O)c1ccc(Cl)cc1 [Indometacin farnesil],1,0.988,0.996,1.01
CC(C(=O)O)c1ccc2c(c1)CC(=O)c1ccccc1S2 (stereo not drawn) [Zaltoprofen],1.02,1.01,0.998,0.978
COc1cc(/C=C/C(=O)N2CCN(CC(=O)N3CCCC3)CC2)cc(OC)c1OC [Cinepazide maleate],1.04,1.08,1.01,1.01
O=C1CN2Cc3c(ccc(Cl)c3Cl)N=C2N1 [Anagrelide],1.01,0.996,0.994,0.957
NS(=O)(=O)c1cc2c(cc1Cl)NC(Cc1ccccc1)NS2(=O)=O (stereo not drawn) [Benzylhydrochlorothiazide],1.08,1.1,1,0.994

SMILES,growth AUC normalised to DMSO control [1],growth AUC normalised to DMSO control [2],growth AUC normalised to DMSO control [3],growth AUC normalised to DMSO control [4]
C=CCOc1ccc(CC(=O)O)cc1Cl [Alclofenac],1.06,1.12,1,0.959
CN(C)CCc1c[nH]c2ccc(Cn3cncn3)cc12 [Rizatriptan benzoate],1.02,1.03,1,0.994
NC(=O)NS(=O)(=O)c1ccc(N)cc1 [Sulfacarbamide],0.997,1.01,0.995,1
CN(CCOc1ccc(NS(C)(=O)=O)cc1)CCc1ccc(NS(C)(=O)=O)cc1 [Dofetilide],0.985,0.992,0.999,1
CCC(=O)O[C@@H]1CC(=O)O[C@H](C)C/C=C/C=C/[C@H](O)[C@H](C)C[C@H](CC=O)[C@H](O[C@@H]2O[C@H](C)[C@@H](O[C@H]3C[C@@](C)(O)[C@@H](OC(=O)CC)[C@H](C)O3)[C@H](N(C)C)[C@H]2O)[C@H]1OC [Midecamycin],0.00894 (active),0.0119 (active),0.998,0.0799 (active)
C[C@H]1COc2c(N3CCN(C)CC3)c(F)cc3c(=O)c(C(=O)O)cn1c23 [Levofloxacin],0.014 (active),0.0149 (active),0.00504 (active),0.00559 (active)
CC(=O)Nc1ccc(OC(=O)c2ccccc2O)cc1 [Acetaminosalol],0.959,0.964,1,0.937
COc1ccc(C[C@@H]2c3cc(OC)c(OC)cc3CC[N@+]2(C)CCC(=O)OCCCCCOC(=O)CC[N@@+]2(C)CCc3cc(OC)c(OC)cc3[C@H]2Cc2ccc(OC)c(OC)c2)cc1OC [Cisatracurium besylate],1.06,1.05,1.02,0.994
CCN1CCN(c2cc3c(cc2F)c(=O)c(C(=O)O)cn3C2CC2)CC1 [Enrofloxacin],0.0121 (active),0.0049 (active),0.00541 (active),0.00221 (active)
CCC[C@@H]1C[C@@H](C(=O)N[C@@H]([C@H]2O[C@H](SC)[C@H](OP(=O)(O)O)[C@@H](O)[C@H]2O)[C@H](C)Cl)N(C)C1 [Clindamycin Phosphate],0.844,0.895,1,0.961
COc1cc(C(=O)N2CCOCC2)cc(OC)c1OC [Trimetozine],1.01,1.01,0.996,0.991
CCOC(=O)c1ccc(C#Cc2ccc3c(c2)C(C)(C)CCS3)nc1 [Tazarotene],0.993,1.02,1,0.982
COc1c(O)cc2c(c1O)[C@@H]1O[C@H](CO)[C@@H](O)[C@H](O)[C@H]1OC2=O [Bergenin],1.04,1.01,1.02,0.995
C[C@@H](NCCCc1cccc(C(F)(F)F)c1)c1cccc2ccccc12 [Cinacalcet hydrochloride],1.01,1.02,1.01,0.996
CC1(C)O[C@@H]2C[C@H]3[C@@H]4CCC5=CC(=O)C=C[C@]5(C)[C@H]4[C@@H](O)C[C@]3(C)[C@]2(C(=O)CO)O1 [Desonide],0.783,0.993,0.996,1
CC(=O)OCC(=O)[C@@]1(O)CC[C@H]2[C@@H]3CCC4=CC(=O)C=C[C@]4(C)[C@@]3(Cl)[C@@H](Cl)C[C@@]21C [Dichlorisone acetate],0.976,0.97,0.989,0.956
N[C@@H](CCC(=O)N[C@@H](CS)C(=O)NCC(=O)O)C(=O)O [Glutathione],0.996,1,1,0.956
NC[C@H]1O[C@H](O[C@H]2[C@H](O)[C@@H](O[C@H]3O[C@H](CO)[C@@H](O)[C@H](N)[C@H]3O)[C@H](N)C[C@@H]2N)[C@H](N)[C@@H](O)[C@@H]1O [Kanamycin B],1.1,1.14,0.947,1.02
COc1cc2c(cc1OC)C(=O)C(CC1CCN(Cc3ccccc3)CC1)C2 (stereo not drawn) [Donepezil hydrochloride],0.997,1.01,0.997,0.981
CCC(NC(C)C)C(O)c1ccc(O)c2[nH]c(=O)ccc12 (stereo not drawn) [Procaterol hydrochloride],1.08,1.09,1,0.987
Cc1cccc(C)c1NC(=O)CC12CCCN1CCC2 [Pilsicainide Hydrochloride],1.05,1.09,1,1
